AmpC no deterg – qHTS Inhibitors of AmpC Beta-Lactamase (assay without detergent); AID 485341, 2010; 330,000 compounds, 0.52% hits; Potency, µM (series often up to 57.1 µM), most hits filed as inhibitors; AmpC nitrocefin hydrolysis, absorbance 480 nm, 0.0001% Triton; further: nearly all actives have a fitted effect of over 20% in size
Target sequence (P00811 whole entry, looked up): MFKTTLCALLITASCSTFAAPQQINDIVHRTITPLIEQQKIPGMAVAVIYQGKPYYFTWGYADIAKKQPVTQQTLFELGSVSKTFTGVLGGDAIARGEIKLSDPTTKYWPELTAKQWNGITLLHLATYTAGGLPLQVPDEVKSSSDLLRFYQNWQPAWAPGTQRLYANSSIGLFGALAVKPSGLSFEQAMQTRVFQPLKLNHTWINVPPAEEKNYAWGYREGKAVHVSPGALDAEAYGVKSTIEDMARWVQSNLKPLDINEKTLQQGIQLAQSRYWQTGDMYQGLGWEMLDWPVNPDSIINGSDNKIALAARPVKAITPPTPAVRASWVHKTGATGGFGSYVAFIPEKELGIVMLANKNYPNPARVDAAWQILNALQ
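AmpC (5.3 nM in the dispensed reagent) in 20 mM phosphate pH 7.0 with 0.01% (detergent screen) or 0.0001% Triton X-100 was preincubated with compounds for 15 min at room temperature. Nitrocefin was then added from an 800 uM solution, and hydrolysis was followed at 480 nm.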
AmpC inh detg – qHTS Inhibitors of AmpC Beta-Lactamase (assay with detergent) | P00811 | AmpC hydrolysis of nitrocefin, absorbance 480 nm, 0.01% Triton | Potency, µM (series often up to 114 µM), most hits filed as inhibitors | 370,000 compounds, 0.041% hits; further: nearly all actives have a fitted effect of over 25% in size
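20 mM phosphate pH 7.0 + 0.01% (detergent screen) or 0.0001% Triton X-100; 5.3 nM AmpC reagent; cpd preinc 15 min RT; nitrocefin (800 uM stock) to start; A480 q20 s × 4 min; Activity was normalised to no-enzyme and no-compound control wells.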
Giardia FBPA inh – qHTS Assay for Inhibitors of Fructose-1,6-bisphosphate Aldolase from Giardia Lamblia; purified Giardia FBPA; 290,000 compounds, 0.71% hits; Potency, µM (doses to about 59.6 µM), usual class: inhibitors; AID 2451, 2010; further: nearly all actives have a fitted effect of over 55% in size
Target sequence (A8B2U2 whole entry, looked up): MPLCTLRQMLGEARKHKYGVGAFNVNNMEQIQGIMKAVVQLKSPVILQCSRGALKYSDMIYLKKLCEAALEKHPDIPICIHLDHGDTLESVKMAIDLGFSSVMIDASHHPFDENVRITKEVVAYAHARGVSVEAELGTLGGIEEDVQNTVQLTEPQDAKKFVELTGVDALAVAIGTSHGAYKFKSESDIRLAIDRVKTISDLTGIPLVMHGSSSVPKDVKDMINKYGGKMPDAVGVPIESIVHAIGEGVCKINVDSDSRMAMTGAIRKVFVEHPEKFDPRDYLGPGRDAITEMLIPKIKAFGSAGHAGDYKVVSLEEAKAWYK
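40 nM FBPA preincubated 10 min at RT with compound (up to 57.5 uM final), then substrate plus GAPDH/TPI/NAD/arsenate coupling and diaphorase/resazurin added. Fluorescence read after 20 min at RT, 525/598 nm.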
AMA1-RON2 inh – qHTS for Inhibitors of AMA1-RON; Towards Development of Antimalarial Drug Lead: Primary Screen. Potency, µM (doses to about 58.2 µM), actives largely listed as inhibitors. AID 720542, 2013. AlphaScreen AMA1-biotinylated RON2 peptide binding. Plasmodium falciparum AMA1 (3D7) - RON2 peptide interaction. 360,000 compounds, 0.2% hits; further: nearly all actives have a fitted effect of over 45% in size
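AMA1 (3D7) with his tag at 25 nM final met compounds first, then biotinylated RON2 peptide at 25 nM; detection used donor plus acceptor beads, 10 µg/mL apiece, read by AlphaScreen after 30 min at room temperature.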
Numbers stand for hits; 0 = inactive; ? = inconclusive; - = not tested or not shown; ! = repeats disagree; [ ] = dose if it differs, or a comment. Compounds with a hit are over-represented: about 1.1% of the library has one in this group of screens. The call rests on the fitted dose curve; in most records, active means well fitted curve in the direction sought with a large enough effect; inconclusive means small, poorly fitted or top-dose-only effect, or another doubt; inactive means no such curve, though single readings can be large; an effect the other way counts as inactive or inconclusive.

SMILES	AmpC no deterg	AmpC inh detg	Giardia FBPA inh	AMA1-RON2 inh
Clc1cccc(OCCCn2ccnc2)c1	0	?	0	0
Cc1nc2ccccc2oc1=O	-	-	0	-
Cc1cccc(/C=N/NC(=O)c2ccc(NC(=O)c3ccc(F)cc3)cc2)n1	18µM	0	0	0
CCOC(=O)c1c(NC(=O)CCS(=O)(=O)c2ccccc2)sc2c1CCN(C(C)C)C2	0	0	0	0
CCOc1ccccc1NC(=O)N1CCN(C)c2ncccc21	-	0	-	-
CC1CC(C)CN(C(=O)c2ccc3c(c2NCCO)C(=O)c2ccccc2C3=O)C1 (centres undefined)	0	0	0	22.4µM
O=C(NCC1CCCO1)C1CCN(C(=O)c2ccc(Br)cc2)CC1 (centres undefined)	4µM	0	0	0
COc1ccc(C2CC(c3ccccc3)Oc3cc4c(cc32)OCO4)cc1 (centres undefined)	-	-	15.8µM!	-
O=C(O)c1ccc(N=Nc2c(O)ccc3ncccc23)cc1	0	0	?	6.3µM
Oc1ccccc1-c1nc2c3ccccc3c3ccccc3c2[nH]1	0	0	17.7µM	0
O=C(CSc1cccc(C(F)(F)F)c1)Nc1nnc(C2CC2)s1	0	-	-	0
Cc1cc(C)c(C)c(S(=O)(=O)ON2C(=O)c3ccccc3C2=O)c1C	0	56.2µM	-	0
CCN(CC)C(=O)C1=C(C)N(CCCN2CCCC2=O)C(=O)C(CC(=O)NCc2cccs2)C1 (centres undefined)	-	-	-	0
COc1ccc(/C=C/C(=O)NCC(=O)N/N=C/c2cccs2)cc1	0	0	0	0
Cc1ccccc1-n1c(-c2csc(C)c2C)n[nH]c1=S	22.4µM	?	0	0
CNC(=S)N1N=C(c2ccc(C)cc2)CC1c1ccc(N(C)C)cc1 (centres undefined)	0	0	0	28µM
CC(C)c1cc(C(=O)NNC(=S)NC2CCCCC2)cs1	14.1µM	0	-	0
CC(=O)Nc1ccc(NC2=C(Cl)C(=O)c3ccccc3C2=O)cc1	0	0	?	0
CCOC(=O)N1CCN(C(=O)C[C@@H]2C[C@@]3(C(=O)OC)CC(C)(C)CC=C3N(Cc3ccc4c(c3)OCO4)C2=O)CC1	-	-	-	0
Cc1ccc(S(=O)(=O)ON2C(=O)c3ccccc3C2=O)c(C)c1	0	79.4µM	0	0
NS(=O)(=O)c1ccc(CCNC(=O)CCCCCn2c(=S)[nH]c3ccc(Br)cc3c2=O)cc1	17.8µM	?	0	0
N/C(=N\c1nc2ccccc2o1)NC(=O)c1ccccc1	0	?	0	0
Cc1nnc(N2CCN(C(=O)Nc3cccc(C(F)(F)F)c3)CC2)c2nn(-c3ccccc3)c(C)c12	-	0	-	-
CC1(C)CC2CC(C)(CN2Cc2cccc([N+](=O)[O-])c2)C1 (centres undefined)	0	?	?	0
Cc1ccc(S(=O)(=O)/N=C2\C=C(Nc3ccc(O)cc3)C(=O)c3ccccc32)cc1	0	-	-	20µM
SMILES	AmpC no deterg	AmpC inh detg	Giardia FBPA inh	AMA1-RON2 inh
NC(=O)c1ccsc1NC(=O)COC(=O)COc1ccccc1[N+](=O)[O-]	0	56µM	-	0
CCOc1cc(/C=N/N=C(/N)c2nonc2N)cc(Br)c1OCc1ccc(Cl)cc1	16µM	0	0	0
Cn1cccc1Cc1nnc(SCC(=O)N2CCOCC2)n1-c1ccc(F)cc1	2.5µM	0	0	0
COc1ccc(CCNC(=O)CSc2n[nH]c(N)n2)cc1	0	100µM	0	0
Cc1ccccc1NC(=O)CSc1n[nH]c(-c2ccccn2)n1	0	0	?	8.91µM
O=C(Nc1cccc(C(=O)Nc2ccc(Br)cc2)c1)c1ccccc1	31.6µM	0	0	0
CSc1ccc(S(=O)(=O)NCC(=O)OCC(=O)N(Cc2ccccc2)C(C)C)cc1[N+](=O)[O-]	0	0	-	0
CCCc1ccc(S(=O)(=O)N/N=C(/C)c2ccc3c(c2)OCO3)cc1	0	?	0	0
CCCN1C(=O)c2cc(C(=O)Nc3ccc(OC)cc3OC)ccc2C1Nc1ccc(OC)cc1OC (centres undefined)	0	0	0	14µM
O=C(CSCc1ccccc1)NNC(=S)Nc1cccc(Cl)c1Cl	0.16µM	?	0	0
Cc1cccc(N2CCN(C(=O)Cn3cnc4sc(C)c(S(=O)(=O)N5CCN(c6ncccn6)CC5)c4c3=O)CC2C)c1 (centres undefined)	-	0	-	-
O=C1c2ccccc2C(=O)N1OS(=O)(=O)c1ccc(F)cc1	0	44.7µM	0	0
CO[C@H]1COC(=O)C/C=C\[C@@H](C)[C@H](OC)COC(=O)[C@H]2CCCN2C(=O)C/C=C\[C@@H]1C	-	-	0[12.9 µM]	-
Cc1c(N=C2C=CC(=O)c3ccccc32)c(=O)n(-c2ccccc2)n1C	0	0	17.7µM	0
Cc1ccccc1-c1noc(CSc2nc3ccccc3[nH]2)n1	-	0	-	-
Cc1ccc(NC(=O)CSc2nc(N)c3c4c(sc3n2)CSC(C)(C)C4)cc1	0	?	0	0
COc1cc(/C=N/NC(=O)c2ccncc2)ccc1OC(=O)c1ccco1	0	0	-	0
CCc1ccc(CN2CCN(Cc3ccc(SC)cc3)CC2)cc1	0	0	18µM	13µM
CC1(C(=O)NCc2ccccc2)CSCC(=O)N1Cc1ccco1 (centres undefined)	-	-	-	0
O=C(NCCc1ccccc1)c1nccc2ccccc12	0	0	-	0
Nc1ncnc(Sc2ccccc2)c1[N+](=O)[O-]	0	0	0	0
Cc1ccc(-c2nc3scc(CCNS(=O)(=O)c4ccc(Oc5ccccc5)cc4)n3n2)cc1	-	0	-	-
CN(C)c1ccc(Sc2ccc3nc(N)nc(N)c3c2)cc1	-	-	-	10µM
CCOC(=O)CNC(=O)Cn1nc(N2CCN(c3ccccc3)CC2)ccc1=O	-	0	-	-
Brc1ccc(-c2nc3ccccc3s2)s1	0	0	0	0
SMILES	AmpC no deterg	AmpC inh detg	Giardia FBPA inh	AMA1-RON2 inh
Cc1sc2nc(CN(Cc3cccs3)C(=O)NC3CCCCC3)[nH]c(=O)c2c1C	0	35µM	0	0
COc1cc(/C=N/NC(=O)c2ccc(F)cc2)ccc1OC(=O)c1ccco1	10µM	0	0	0
O=C(Nc1nnc(-c2ccccc2Cl)o1)c1ccc(S(=O)(=O)N2CCCCCC2)cc1	0	?	?	?
C/C(=N\NC(=O)c1ccc(NS(=O)(=O)c2cccs2)cc1)c1ccc(Cl)cc1	?	?	0	0
FC(F)(F)c1ccc(/C=N/N2CCN(Cc3ccccc3)CC2)cc1	0	?	0	20µM
COc1ccc(-c2nc3cnc(OC)nc3n(-c3ccccc3)c2=O)cc1	-	-	0	-
CN(C1=C(N2CCOCC2)C(=O)c2ccccc2C1=O)c1ccccc1	0	0	?	15.8µM
C[C@H](O)CON1C(=O)c2ccccc2C1=O	-	-	0	-
COCCNC(=O)c1cc(-c2cccs2)on1	6.31µM	?	0	0
